Experimental data reported in PubChem BioAssay (NCATS).
“And” between values parts separate entries of the source, which are not always exact repeats. Identical values can stand only once. Inconclusive results are not listed. The source made the active and inactive calls. Calls follow the shape of the full dose curve.
Potency is read from the fitted curve at half-maximal effect.

Test: Primary qHTS to identify inhibitors of SARS-CoV-2 cell entry (AID 1645846); also: nearly all actives have a fitted effect of over 45% in size
Details: SARS-CoV-2 pseudovirus cell entry assay, luminescence; activity change, negative = inhibition: at 57.1 µM (top of the series) unless noted; series mostly up to 57.1 µM
Text: Assay Provider: Wei Zheng, Ph.D.
National Center for Advancing Translational Sciences, National Institute of Health, Rockville, MD.
SARS-CoV-2 spike protein, within the viral envelope, mediates viral attachment and infection of host cells. The SARS-CoV-2 spike protein specifically binds to the host receptor ACE2 (Angiotensin-converting enzyme 2). This interaction promotes endocytosis of the viral particle, additional events lead to viral-host cell membrane fusion and release of the viral contents, allowing viral replication.
While SARS-CoV-2 requires BSL-3 facilities for live virus work, pseudotyped partices (PP) that incorporate SARS-CoV-2 spike proteins without replication elements could facilitate studies on viral entry mechanisms in a BSL-2 setting. This PP cell entry assay could also enable screening of small molecule compound libraries in BSL-2 setting to identify inhibitors of SARS-CoV-2 cell entry.
PROTOCOL TABLE (format as described by Inglese J, Shamu CE and Guy RK. 2007)
SEQUENCE No. (e.g., 1, 2, 3, etc.); […] (e.g., Cells, Incubation, Reagent, etc.); VALUE and DESCRIPTION.
1. Cells. Seed 1500 HEK293-ACE2 cells (Expi293F with stable expression of human ACE2) in 2 uL/well media (DMEM, 10% FBS, 1x L-glutamine, 1x Pen/Strep, 1 ug/ml puromycin) in white 1536-well assay plates (Greiner #782073).
2. Incubation. Incubate at 37C with 5% CO2 overnight (~16 h).
3. Compounds. Dispense 23 nL/well compounds in DMSO via pin transfer.
4. Incubation. Incubate for 1 hr at 37C 5% CO2.
5. Reagent. Dispense 2 uL/well of SARS-CoV-2-S pseudotyped particles. [a] PPs are produced with murine leukemia virus pseudotyping. [b] SARS-CoV-2-S is Wuhan-Hu-1 sequence (BEI #NR-52420) with C-terminal 19 amino acid truncation.
6. Centrifuge. […]
7. Incubation. Incubate at for 48 hr at 37C 5% CO2
8. Centrifuge. Remove supernatant with gentle centrifugation using a Blue Washer (BlueCat Bio).
9. Reagent. Dispense 4 uL/well of Bright-Glo Luciferase detection reagent (Promega #E2620).
10. Incubation. Incubate for 5 min at room temperature.
11. Detection. Read luminescence signal (Viewlux plate reader, PerkinElmer). Data was normalized with wells containing SARS-CoV-2-S PP as 100%, and wells containing bald PP (no fusion protein) as 0%.
In the case of `CC(C(C)N1CC(=O)NC(=O)C1)N1CC(=O)NC(=O)C1` (stereo not given), the activity change, negative = inhibition is reported as -28.5%. Compound `Cc1c(Cn2c(C)nc3c(C(=O)O)cc(N4CCOCC4)cc32)cccc1C(F)(F)F` has an activity change, negative = inhibition of -3.96%. With `CN1C(C(=O)Nc2ccccn2)=C(O)c2sc(Cl)cc2S1(=O)=O` the activity change, negative = inhibition was 2.28%. With `CCCCC(F)(F)[C@@]1(O)CC[C@H]2[C@H](CC(=O)[C@@H]2CCCCCCC(=O)O)O1` the “outcome” value was “inactive”. For `Cc1ccccc1-n1c(Cn2nc(-c3cccc(O)c3)c3c(N)ncnc32)nc2cccc(C)c2c1=O`, the activity change, negative = inhibition was -14.4%. In the case of `O=C(O)c1nc(=O)[nH]c(=O)[nH]1`, the outcome is reported as “inactive [at 0.702 µM]” and the activity change, negative = inhibition is reported as -18.6% [at 27.1 µM]. For `COc1cc2c(cc1-c1c(C)noc1C)ncc1[nH]c(=O)n([C@H](C)c3ccccn3)c12`, the activity change, negative = inhibition was -29%. With `CNC(=O)[C@H](Cc1ccccc1)NC(=O)[C@H](CC(C)C)[C@H](CSc1cccs1)C(=O)NO` the activity change, negative = inhibition was -35.2%. In the case of `CCC(=O)NS(=O)(=O)c1ccc(-c2c(-c3ccccc3)noc2C)cc1`, the activity change, negative = inhibition is reported as -22.2% and -23.1%. For `N[C@H](CO)C(=O)O`, the “outcome” value was “inactive”. Work on `Cc1ccccc1C(C(=O)NC1CCCCC1)N(C(=O)Cn1ccnc1C)c1cccc(F)c1` (stereo not given) yielded an activity change, negative = inhibition of -3.95%. `CC(NCCc1ccc(O)cc1)C(O)c1ccc(O)cc1` (stereo not given) showed an activity change, negative = inhibition of -5.33%. For `CCCCOc1nc(N)c2c(n1)N(Cc1cccc(CN3CCCC3)c1)CC(=O)N2`, the activity change, negative = inhibition was -22.5%. In the case of `NC(=O)[C@@H](CCC(F)(F)F)N(Cc1ccc(-c2ncon2)cc1F)S(=O)(=O)c1ccc(Cl)cc1`, the activity change, negative = inhibition is reported as -47.2%. For `N[C@@H](Cc1ccc(O)c(O)c1)C(=O)O`, the activity change, negative = inhibition was -25.4% and the outcome was “inactive [at 0.702 µM]”. `Nc1ncnc2ccccc12` showed an activity change, negative = inhibition of 2.32%. With `CNC(=O)c1c(F)cccc1Nc1nc(Nc2cc3c(cc2OC)CCN3C(=O)CN(C)C)nc2[nH]ccc12` the Potency was 20 µM (active). In the case of `COc1ccc(-c2cnc3c(-c4cccc5ncccc45)cnn3c2)cc1`, the “outcome” value is reported as “inactive”. In the case of `CCN(CC)CCCC(C)Nc1nc(C)cc(Nc2ccc3nc(C)cc(N)c3c2)n1` (stereo not given), the activity change, negative = inhibition is reported as -23.9%. For `Cc1cc(O)c2c(c1)O[C@@]1(C)CC[C@H]3C(C)(C)CCCC34CO[C@@H]2[C@H]41` (stereo not given in full), the activity change, negative = inhibition was -25.2%. Compound `O=C(O)/C=C/c1ccccc1` has an activity change, negative = inhibition of -30.4% [at 114 µM]. With `Cc1ncc(OC[C@@]2(c3cccc(F)c3)C[C@H]2C(=O)Nc2ccc(F)cn2)c(C)n1` the “outcome” value was “inactive”. In the case of `CC(C)C[C@H](CC(=O)O)C(=O)N[C@@H](Cc1c[nH]c2ccccc12)C(=O)N[C@@H](C)c1ccccc1`, the activity change, negative = inhibition is reported as -6.02%. `CC(C)n1nc(-c2ccc3oc(N)nc3c2)c2c(N)ncnc21` gave an activity change, negative = inhibition of -61%. `CN1CC[C@@H](c2c(O)cc(O)c3c(=O)cc(-c4ccc(C(F)(F)F)cc4Cl)oc23)[C@@H]1CO` showed an activity change, negative = inhibition of -12.4%. In the case of `Nc1cc(Cl)c(NC2=NCCN2)c(Cl)c1`, the activity change, negative = inhibition is reported as -17%. Work on `O=C(Nc1ccccc1Br)N[C@@H]1CCN(c2ccc(C(F)(F)F)cn2)C1` yielded an activity change, negative = inhibition of -27.3%. `C[C@H]1COC2=C1C(=O)C(=O)c1c2ccc2c1CCCC2(C)C` showed an activity change, negative = inhibition of -2.76%. `CN[C@@H](C)C(=O)N[C@H]1CN(C(=O)CC(C)C)CC[C@H]2CC[C@@H](C(=O)NC(c3ccccc3)c3ccccc3)N2C1=O` gave an activity change, negative = inhibition of 1.03%. `COC(=O)[C@H]1[C@@H](OC(=O)c2ccccc2)C[C@@H]2CC[C@H]1N2C` gave an activity change, negative = inhibition of -14.7% [at 114 µM]. Compound `CNC(=O)c1cc(COc2nnc(Nc3ccc(Cl)cc3)c3ccoc23)ccn1` has an activity change, negative = inhibition of -17%. In the case of `OC[C@@H](O)[C@@H](O)[C@H](O)[C@@H](O)CO`, the “outcome” value is reported as “inactive”. `C[C@@H]1CC[C@@]2(OC1)OC1CC3C4CC=C5CC(O)CCC5(C)C4CCC3(C)C1[C@@H]2C` (stereo not given in full) gave an activity change, negative = inhibition of -1.34%. In the case of `COc1nccc(-c2c(-c3ccc(F)cc3)ncn2C2CCNCC2)n1`, the “outcome” value is reported as “inactive”. With `COc1ccc(CC2c3cc(OC)c(OC)cc3CC[N+]2(C)CCC(=O)OCCCCCOC(=O)CC[N+]2(C)CCc3cc(OC)c(OC)cc3C2Cc2ccc(OC)c(OC)c2)cc1OC` (stereo not given) the activity change, negative = inhibition was -27% and -4%. In the case of `C[C@]12CC[C@H](O)CC1=CCC1C2CC[C@]2(C)C(n3cnc4ccccc43)=CCC12` (stereo not given in full), the “outcome” value is reported as “inactive”. For `N#CC1(c2cccc(C(=O)Nc3cc(Oc4ccc5nc(NC(=O)C6CC6)sc5n4)ccc3F)c2Cl)CC1`, the activity change, negative = inhibition was -79.3%. Compound `O=C(c1ccc(C(=O)N2CCC(N3CCCC3)CC2)c(Nc2ccccc2)c1)N1CCC(N2CCCC2)CC1` has an activity change, negative = inhibition of -24.6%.
